Measurements from PubChem BioAssay AID2563 (Broad Institute, 2010).
The campaign covered roughly 290,000 compounds. About 800 (0.28%) were called active.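 The calls were made as follows: active = fall in fluorescence gain of 50% or more versus controls, with final raw signal at or below 3038400; inconclusive = same 50% fall but final raw signal above 3038400; inactive = fall in fluorescence gain under 50%.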 Only a selection was taken, and actives are over-represented in it overall.

molecular target: CAAX prenyl protease 2 (Saccharomyces cerevisiae (strain ATCC 204508 / S288c)) (UniProt Q03530); assay: yeast Rce1p protease inhibitors, primary screen, biochemical, fluorescence, cell-free homogeneous (AID 2563); settings: yeast membranes, quenched prenylated peptide cleavage fluorescence
Sequence (Q03530 whole entry, looked up): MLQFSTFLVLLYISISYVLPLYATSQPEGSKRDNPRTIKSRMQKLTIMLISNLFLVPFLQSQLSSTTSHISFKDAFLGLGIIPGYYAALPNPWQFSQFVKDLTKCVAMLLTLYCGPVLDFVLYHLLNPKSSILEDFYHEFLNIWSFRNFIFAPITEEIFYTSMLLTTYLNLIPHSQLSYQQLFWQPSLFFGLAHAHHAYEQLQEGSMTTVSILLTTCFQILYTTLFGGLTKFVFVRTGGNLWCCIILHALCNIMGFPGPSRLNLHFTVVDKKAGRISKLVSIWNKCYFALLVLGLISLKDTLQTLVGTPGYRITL

Structure (SMILES)	outcome
CC(C)CN(C(=O)COC(=O)c1ccc2ccccc2c1)c1c(N)n(Cc2ccccc2)c(=O)[nH]c1=O	inactive
COc1ccc(NS(=O)(=O)c2ccc(C)c(C(=O)NCC(c3cccs3)N3CCOCC3)c2)cc1 (stereo not drawn)	inactive
CC(=O)NN1C(=O)c2ccccc2NC1c1ccccc1 (stereo not drawn)	active
CN(C)c1ccc(C2Nc3ccccc3C(=O)N2NS(=O)(=O)c2ccccc2)cc1 (stereo not drawn)	inactive
CCOC(=O)NN1C(=O)c2ccccc2NC1c1cccc(O)c1 (stereo not drawn)	inactive
COCCn1c(SC(C)C(=O)NC2CC2)nnc1-c1cccc(C)c1 (stereo not drawn)	inactive
CC(C)(C)S(=O)(=O)c1ccccc1-c1noc(-c2ccccc2)c1C(N)=O	inactive
CCn1c(SC(C)C(=O)Nc2ccc(N3CCOCC3)cc2)nnc1-c1ccco1 (stereo not drawn)	inactive
Cc1ccc(C(=O)N/N=C/c2cccc3ccccc23)cn1	inactive
CCCCCN(C(=O)CCC(=O)OCC(=O)NC1CCC(C)CC1)c1c(N)n(CCCC)c(=O)[nH]c1=O (stereo not drawn)	inactive
COc1ccc(C)cc1S(=O)(=O)Nc1cc2c3c(c1)CCC(=O)N3CCC2	inactive
CCCc1cc(=O)[nH]c(SCC(=O)c2c(N)n(CC(C)C)c(=O)n(C)c2=O)n1	inactive
O=C(CN1C(=O)NC2(CCCC2)C1=O)OCCOc1ccc(F)cc1	inactive
CCN1CCN(c2ccc(S(=O)(=O)N3CCCCC3)cc2NC(=O)c2cccc(NC(C)=O)c2)CC1	inactive
Cc1onc(-c2ccccc2Cl)c1C(=O)N(Cc1ccc(N(C)C)cc1)C(C)C	inactive
CCc1noc(C)c1C(=O)Nc1nc2ccc(OC)cc2s1	inactive
COC(C[C@@H](O)C[C@H](O)[C@H](C)OCc1ccccc1)OC	active
COC(C[C@H](O)CC(=O)[C@@H](C)OCc1ccccc1)OC	inactive
COC(C[C@@H](O)C[C@@H](O)[C@H](C)OCc1ccccc1)OC	inactive
Cc1ccc2nnn(Cc3cccc(C(C)(C)C)c3O)c2c1	inactive
Cc1ccc2nc(NC(=O)CSc3nc(=O)n(CCCN(C)C)c4c3CCC4)sc2c1	inactive

Structure (SMILES)	outcome
O=C(NCC(=O)N1CCCC(C(F)(F)F)C1)c1ccccc1F (stereo not drawn)	inactive
Cc1nc(N2CCOCC2)c2c(C)c(C(=O)Nc3ccc(C(F)(F)F)cc3)sc2n1	active
Cc1nc(N2CCN(c3ccccn3)CC2)c2c(C)c(C(=O)Nc3ccc(F)c(Cl)c3)sc2n1	inactive
Cc1nc(N2CCN(c3ccccn3)CC2)c2c(C)c(C(=O)Nc3ccc(F)cc3)sc2n1	inactive
Cc1c(C)n2c(SCC(=O)N3CCCC3)nnc2[nH]c1=O	inactive
Cc1cc(/C=N/n2cnnc2)c(C)n1-c1ccc2ncccc2c1	inactive
Cc1nn(C)cc1C(=O)c1ccccc1	inactive
Cc1cccc([C@@H]2[C@@H]3C(=O)N(Cc4ccccc4)C(=O)[C@@H]3[C@]3(Cc4ccc(Cl)cc4)C(=O)N(c4cccc(Cl)c4)C(=O)N23)c1	inactive
C=CCNC(=O)C1CC2c3ccccc3C1c1ccccc12 (stereo not drawn)	inactive
CC(=O)c1c(C)oc2ccc(NS(=O)(=O)c3ccc(C(=O)O)cc3)cc12	active
COc1ccc(S(=O)(=O)Nc2ccc3oc(C)c(C(C)=O)c3c2)cc1	inactive
CC(=O)c1c(C)oc2ccc(NS(=O)(=O)c3ccccc3)cc12	inactive
COc1ccccc1CNC(=O)COn1nnc2ccc(S(=O)(=O)N3CCOCC3)cc21	inactive
CCc1cccc(NC(=O)COC(=O)C2CCN(c3ccc(C(F)(F)F)cn3)CC2)c1	inactive
O=C(NCC(c1cccs1)N1CCOCC1)c1cc(Cl)ccc1[N+](=O)[O-] (stereo not drawn)	inactive
Cc1ccc(S(=O)(=O)N2CCC(C(=O)NCCC3=CCCCC3)CC2)cc1C	inactive
O=C(CCC(=O)c1cccs1)Nc1nc2ccccc2s1	inactive
CC12CCC(=O)N1C(C(=O)Nc1ccc(F)c(F)c1F)CS2 (stereo not drawn)	inactive
COc1cc2ccccc2cc1C(=O)N1CCOCC1	inactive
COc1ccc(S(=O)(=O)NCc2cccnc2)cc1NC(=O)c1ccc(C)cc1	inactive
COc1cccc(OCc2cc(/C=N/NC(=O)c3nc(Cl)c(Cl)c(N)c3Cl)ccc2OC)c1	inactive

Structure (SMILES)	outcome
COc1ccc(/C=N/NC(=O)c2ccc(Cl)cc2)cc1COC(C)=O	active
COc1ccc(/C=N/NC(=O)c2ccccc2)cc1OS(=O)(=O)c1ccccc1	inactive
CCOC(=O)N1CCN(C(=O)c2ccccc2SCC(=O)NCC2CCCCC2)CC1	inactive
COc1ccccc1C(CNC(=O)c1cccc(NS(=O)(=O)c2ccc(Br)cc2)c1)N(C)C (stereo not drawn)	inactive
CCOc1ccc(CCNC(=O)CN2C(=O)NC3(CCc4ccccc43)C2=O)cc1OCC (stereo not drawn)	inactive
COc1ccccc1NC(=O)C(C)OC(=O)c1ccc(-n2cnnn2)cc1 (stereo not drawn)	inactive
COc1ccc(C(=NN)c2ccc(OC)cc2)cc1	inactive
CCCCn1c(N)c(N(Cc2ccccc2OC)C(=O)COc2cc(C)ccc2Cl)c(=O)[nH]c1=O	inactive
COc1ccc(NC(=O)CN(C)C(=O)c2n[nH]c3ccccc23)cc1	inactive
CCN(CC)c1ccc(S(=O)(=O)N2CCCCC2)cc1NC(=O)C1=COCCO1	inactive
CCCCn1c(N)c(N(CC(C)C)C(=O)c2cnc(C)cn2)c(=O)[nH]c1=O	inactive
Cc1cccc(N(Cc2ccccc2)C(=O)c2cc(S(=O)(=O)N3CCOCC3)ccc2F)c1	inactive
Cc1ccc(C)c(NC(=O)COC(=O)Cn2c(C)csc2=O)c1	inactive
COc1ccc(-c2ccc3nnc(SCC(=O)Nc4ccc(NC(C)=O)cc4)n3n2)cc1	inactive
COc1ccc(C2CC(c3ccccc3)=NN2C(=O)c2ccc(Cl)c([N+](=O)[O-])c2)cc1 (stereo not drawn)	active
COc1ccc(C2=NN(C(=O)c3cccnc3)C(c3ccccc3)C2)cc1 (stereo not drawn)	inactive
COc1ccc(C2CC(c3ccc([N+](=O)[O-])cc3)=NN2C(C)=O)cc1 (stereo not drawn)	inactive
COc1ccc(S(=O)(=O)NCC(c2ccco2)N2CCOCC2)cc1 (stereo not drawn)	inactive
CCn1cc(C(=O)NCCO)c(=O)c2cc(F)c(N3CCN(C)CC3)cc21	active
CN1CCN(c2cc3c(cc2F)c(=O)c(C(=O)O)cn3CCF)CC1	inactive
CCCCNC(=O)c1cn(CC)c2cc(N3CCN(C(=O)c4ccco4)CC3)c(F)cc2c1=O	inactive
